# Pf Dd2 growth = P. falciparum Dd2 growth inhibition. AID 1159554. SYBR Green, 72 h; hits give low values. 2.3% of 94,000 active. activity change, % at 10 µM; in the data active means activity change below about -80%
# Tcruzi prolif = inhibitors of T. cruzi proliferation | T. cruzi beta-gal in NIH3T3, GalScreen luminescence, 90 h | inhibition, % at 8.34 µM | 5.9% of 77,000 active | AID 624255;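 active means mean inhibition above about 93%, with at least 55% of replicates each passing it, limit read from the data, passing the limit was not always enough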
# C diff HTS = C. difficile growth inhibition. growth activity, negative = inhibition, % at 16 µg/mL (by protocol). Clostridium difficile clinical isolate growth, OD600, 24 h; hits give low values. 0.25% of 86,000 active;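 active means mean growth activity at or below -80% and every replicate also at or below -80%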;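 further: 0% = DMSO wells and -100% = levofloxacin 16 µg/mL wells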
# * = called active by the depositor; . = no result given. Shown are actives, neighbours in structure and some others; about 6.7% of the full set was active somewhere.
SMILES,Pf Dd2 growth,Tcruzi prolif,C diff HTS
COc1ccccc1S(=O)(=O)N[C@H]1CC[C@@H](CCn2cc(C3CC3)nn2)O[C@H]1CO,13,.,6
C[C@@H]1CN([C@H](C)CO)S(=O)(=O)c2ccc(C3=CCCCC3)cc2O[C@@H]1CN(C)CC1CC1,-50,67,.
N#C[C@H]1[C@@H](c2ccc(C3=CCCC3)cc2)[C@@H](CO)N1C(=O)C1CCOCC1,1,25,-8
COC(=O)C[C@H]1C=C[C@@H](NC(=O)c2ccccc2)[C@@H](CO)O1,0,4,.
C[C@H]1CN([C@@H](C)CO)C(=O)c2c(c3ccccc3n2C)-c2ccccc2CO[C@H]1CN(C)C(=O)Nc1ccc(-c2ccccc2)cc1,-89*,.,2
CO[C@H]1CN(C)C(=O)c2ccc(NC(=O)C3CCCC3)cc2OC[C@H](C)N(C)C[C@@H]1C,-7,.,-1
O=S(=O)(c1ccccc1)N1CCCCN2[C@@H](CO)[C@@H](c3ccc(-c4ccccc4)cc3)[C@@H]2C1,-44,81,15
C[C@@H]1CN([C@H](C)CO)C(=O)c2cccc(NC(=O)CCCCCC(=O)Nc3ccccc3N)c2O[C@H]1CN(C)C(=O)Nc1ccc(C(F)(F)F)cc1,-88*,.,10
Cc1ccc(S(=O)(=O)Nc2ccc3c(c2)C(=O)N([C@@H](C)CO)C[C@@H](C)[C@@H](CN(C)C(=O)Nc2ccc(C(F)(F)F)cc2)OCCCC[C@H](C)O3)cc1,-82*,87,-6
COc1cccc(NC(=O)N(C)C[C@H]2Oc3cc(C#CC4(O)CCCC4)ccc3S(=O)(=O)N([C@@H](C)CO)C[C@H]2C)c1,-5,.,8
C[C@@H]1CN([C@H](C)CO)C(=O)c2ccccc2-c2ccccc2CO[C@@H]1CN(C)Cc1ccccc1C(F)(F)F,-93*,.,25
Cc1ccc(S(=O)(=O)N[C@@H]2C=C[C@@H](CC(=O)N3CCN(c4ccccc4)CC3)O[C@H]2CO)cc1,-14,7,3
C[C@@H]1CN([C@H](C)CO)C(=O)c2cccc(NS(=O)(=O)c3ccccc3)c2O[C@H]1CN(C)Cc1ccc(C(=O)Nc2ccccc2N)cc1,-78,.,0
Cc1ccc(S(=O)(=O)N(C)C[C@H]2OCCCC[C@@H](C)Oc3ccc(NC(=O)CCCCCC(=O)Nc4ccccc4N)cc3C(=O)N([C@H](C)CO)C[C@@H]2C)cc1,-87*,.,-2
CCCNC(=O)NC[C@H]1[C@H](c2ccc(C3=CCCC3)cc2)[C@@H](CO)N1C(=O)CC,-18,63,12
COc1ccc(C#Cc2ccc3c(c2)[C@H]2[C@H](CCN2C(C)=O)[C@H](CO)N3)cc1,-13,54,-14
C[C@@H]1CN([C@@H](C)CO)S(=O)(=O)c2ccc(C#CC3CC3)cc2O[C@H]1CN(C)CC1CCCC1,-60,32,.
O=C(C1CCCC1)N1CC[C@@H]2[C@H]1c1cc(C3=CCCCC3)ccc1N[C@@H]2CO,-92*,.,6
C[C@@H]1CCCCO[C@H](CN(C)Cc2ccc(Cl)c(Cl)c2)[C@@H](C)CN([C@@H](C)CO)C(=O)c2cc(NC(=O)Cc3ccccc3)ccc2O1,-86*,75,-2
COC(=O)C[C@@H]1CC[C@H]2[C@H](COc3ccc(NC(=O)c4ccc(F)cc4)cc3C(=O)N2C)O1,6,15,0
C[C@H](CO)N1C[C@H](C)[C@@H](CN(C)Cc2ccc3c(c2)OCO3)OCCCC[C@H](C)Oc2ccc(NC(=O)C3CCCCC3)cc2C1=O,-5,50,1
C[C@H]1CN([C@@H](C)CO)C(=O)Cc2cc(NC(=O)c3ccncc3)ccc2O[C@@H]1CN(C)Cc1ccc(C(=O)Nc2ccccc2N)cc1,-86*,.,-3
C[C@H](CO)N1C[C@H](C)[C@H](CN(C)CC2CCCCC2)Oc2ccc(NC(=O)Cc3cn(C)c4ccccc34)cc2C1=O,-4,89,1
CN(C)C(=O)[C@@H]1[C@@H](CO)[C@@H]2Cn3c(ccc(-c4ccccc4)c3=O)[C@H]1N2CC1CCCC1,5,87,-2
C[C@H](CO)N1C[C@H](C)[C@H](CN(C)Cc2ccc(C(F)(F)F)cc2)OCc2ccccc2-c2c(n(C)c3ccccc23)C1=O,-83*,.,1
SMILES,Pf Dd2 growth,Tcruzi prolif,C diff HTS
C[C@@H]1CCCCO[C@@H](CN(C)C(=O)Nc2ccc(C(F)(F)F)cc2)[C@H](C)CN([C@@H](C)CO)C(=O)c2cc(NC(=O)c3ccccc3)ccc2O1,-19,91,0
C[C@H]1CCCCO[C@@H](CN(C)Cc2ccccc2)[C@@H](C)CN([C@@H](C)CO)C(=O)c2cc(NC(=O)Nc3ccc(C(F)(F)F)cc3)ccc2O1,-86*,82,23
C[C@H]1CN([C@@H](C)CO)S(=O)(=O)c2ccc(/C=C/c3ccccc3)cc2O[C@H]1CN(C)Cc1cccnc1,-82*,.,4
C[C@@H]1CN([C@@H](C)CO)C(=O)Cc2cc(NS(=O)(=O)c3ccc(F)cc3)ccc2O[C@@H]1CN(C)Cc1ccc(Oc2ccccc2)cc1,-20,24,-1
C[C@@H]1CCCCO[C@H](CN(C)C(=O)NC2CCCCC2)[C@@H](C)CN([C@H](C)CO)C(=O)c2cc(NC(=O)Nc3ccc(F)cc3)ccc2O1,-1,69,2
Cc1ccc(S(=O)(=O)N(C)C[C@@H]2OCCCC[C@H](C)Oc3ccc(NC(=O)Nc4ccccc4)cc3C(=O)N([C@H](C)CO)C[C@H]2C)cc1,-90*,74,8
Cc1ccc(S(=O)(=O)N(C)C[C@H]2Oc3c(NC(=O)c4nc5ccccc5s4)cccc3C(=O)N([C@@H](C)CO)C[C@H]2C)cc1,-56,96,-1
CCC(=O)N1[C@H](CO)[C@@H](c2ccc(-c3cccc(F)c3)cc2)[C@H]1CNC(C)=O,-10,-9,-6
CCNC(=O)Nc1ccc2c(c1)C(=O)N(C)[C@@H]1CC[C@H](CC(=O)NCc3ccc(F)cc3)O[C@H]1CO2,12,12,-4
CC(C)C(=O)Nc1ccc2c(c1)C(=O)N(C)[C@@H]1CC[C@@H](CC(=O)NCc3ccc(F)cc3)O[C@H]1CO2,-13,42,0
COc1ccc2c3c(n(C)c2c1)[C@H](CO)N(C(=O)c1ccc(F)cc1)CC31CN(CC2CC2)C1,-58,.,6
CC(C)C#Cc1ccc([C@H]2[C@H](CO)N3CCCCN(C(=O)c4ccc5c(c4)OCO5)C[C@@H]23)cc1,-41,70,-10
Cc1ccccc1S(=O)(=O)N1CCCCN2[C@H](CO)[C@@H](c3ccc(C#CCN(C)C)cc3)[C@@H]2C1,-17,30,-12
COc1ccccc1C#Cc1ccc([C@H]2[C@@H](C#N)N(C(=O)C3CCC3)[C@H]2CO)cc1,-90*,94,-4
C[C@@H]1CCCCO[C@H](CN(C)S(=O)(=O)c2ccc(Cl)cc2)[C@H](C)CN([C@@H](C)CO)C(=O)c2cc(NC(=O)CCC(F)(F)F)ccc2O1,-24,72,-2
C[C@@H]1CCCCO[C@@H](CN(C)C(=O)Cc2ccccc2)[C@H](C)CN([C@H](C)CO)C(=O)c2cc(NS(=O)(=O)c3cccs3)ccc2O1,-32,4,3
COc1ccccc1NC(=O)N[C@@H]1CC[C@@H](CCn2cc(-c3ccccc3OC)nn2)O[C@H]1CO,-9,0,-13
C[C@@H]1CN([C@H](C)CO)C(=O)c2cccc(NC(=O)Nc3cccc4ccccc34)c2O[C@@H]1CN(C)Cc1ccc(C(=O)Nc2ccccc2N)cc1,-92*,.,1
C[C@H](CO)N1C[C@H](C)[C@H](CN(C)Cc2ccc(C(F)(F)F)cc2)Oc2ccc(NC(=O)Cc3ccccc3)cc2CC1=O,3,85,-3
COc1ccc2c3c([nH]c2c1)[C@@H](CO)N(C(=O)C1CCC1)CC31CCN(Cc2nccs2)CC1,-68,.,-2

# From PubChem
